Compounds without any hit were thinned out: in the full panel of roughly 83,000, 20% have a hit.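 The test compound was applied at a single concentration to cells in 96-well plates for 48 hours, and percent growth was recorded.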 Unmarked numbers belong to inactive results. The source made the active and inactive calls. The calls were made as follows: active = growth percent below 10; inactive = the rest.
These compounds were tested on MDA-MB-468 breast (assay: NCI-60 one-dose screen, 48 h (100 = growth as untreated, 0 = no growth, -100 = all killed)). Conditions: 10 µM unless noted.
CC(C)(C)CC(C)(C)c1ccc(OCCOCC[N+](C)(C)Cc2ccccc2)cc1 was tested, and the growth was -81.8% (active). With C=C1CC2(OC1=O)C(=O)Nc1ccccc12 (centres undefined) the growth was -11.5% (active). CCCCCCOC(=O)c1cc(-c2ccc(F)cc2)nc2ccccc12 showed a growth of 105%. COc1cc(Cn2ccc3c2-c2oncc2CC3)cc(OC)c1 gave a growth of 10.9%. C#Cc1cccc(NC(=O)C2CCCN(C(=O)CCl)C2)c1 (centres undefined) showed a growth of 66.3% [8.25 µM]. In the case of COc1ccc(/C=C/C(=O)c2ccc(NC(=O)CSc3nnc(-c4ccc(Cl)cc4)n3-c3ccccc3)cc2)cc1, the growth is reported as 94.8%. Work on COc1ccc(C(=O)Cn2c(C(=O)c3ccc(OC)cc3)nc3ccccc32)cc1 yielded a growth of 17%. In the case of C#Cc1nc(C2=C(C)C(=O)/C(=N/OC(C)=O)C2)cs1, the growth is reported as 69.9%. C#CCNC(=O)[C@]1(C)CCC[C@@]2(C)[C@H]1CC=C1C=C(C(C)C)CC[C@@H]12 was tested, and the growth was 101%. Compound COc1ccc(N2CCN(c3nc(-c4ccccc4)c(C#N)c(=O)[nH]3)CC2)cc1 has a growth of 97.9%. In the case of C#C[C@]1(O)CC[C@H]2[C@@H]3CC=C4c5sc(Nc6cc(OC)ccc6OC)nc5CC[C@]4(C)[C@H]3CC[C@@]21C, the growth is reported as 9.15% (active). For OCCNc1nc(NCCO)nc(Nc2ccc(C3=NN(c4cc(Cl)cc(Cl)c4)C(c4ccc(Cl)cc4)C3)cc2)n1 (centres undefined), the growth was -5.79% (active). Oc1c(Br)c(Br)c(O)c(Br)c1Br showed a growth of 102%. With NC1CCC(Nc2nc(NCc3cc(Cl)ccc3O)c3ncn(C4CCCC4)c3n2)CC1 (centres undefined) the growth was -51% (active). CCOC(=O)c1c2c(n3ccc(NC(=O)OC(C)(C)C)cc13)C(=O)c1ncccc1C2=O was tested, and the growth was -29% (active). In the case of O=C(Cn1cc(CN2C(=O)c3ccc([N+](=O)[O-])cc3C2=O)nn1)Nc1ccccc1Br, the growth is reported as 111%. For O=C1C(c2c[nH]c3ccccc23)=C(c2coc3cc(Br)ccc23)C(=O)N1O, the growth was 91.6%. With Nc1c2c(nc3ccc(Cl)cc13)CC(c1ccccc1)CC2=O (centres undefined) the growth was -5.35% (active). In the case of CCOC(=O)/C=C/c1c(C)[nH]c(=O)[nH]c1=O, the growth is reported as 72.8%. Work on CCOC(=O)C1OC1(c1ccccc1)c1ccccc1 (centres undefined) yielded a growth of 104%. With O=C1OCC2=C1C(c1ccccc1)c1cc3c(cc1N2CCO)OCCO3 (centres undefined) the growth was -63.7% (active). COc1ccc(-c2nnc(COc3ccc(C(=O)/C=C/c4ccco4)cc3)o2)cc1 gave a growth of 20.4%. Compound CC(=O)Cc1nsc(NC(=O)c2cc(-c3cc(Cl)ccc3Cl)oc2C)n1 has a growth of 100%. In the case of COc1cc(C2CC(c3cccc(Nc4ccncc4)c3)=NN2c2cc(Cl)cc(Cl)c2)cc(OC)c1OC (centres undefined), the growth is reported as -11.9% (active). Compound C[C@@H]1N=C(c2ccc3ccccc3c2)Nc2nc3ccccn3c2C1=O has a growth of 50.5%. For Cc1n(Cc2ccc3ccccc3c2)cc[n+]1Cc1ccc2ccccc2c1, the growth was -22.8% (active). With COc1cccc2c1C(=O)c1c(O)c3c(c(O)c1C2=O)C[C@@](O)(C(C)=O)C[C@@H]3O[C@H]1C[C@H](N)[C@H](O)[C@H](C)O1 the growth was -72.5% (active). Clc1ccc(-c2c3ccc(=[N+]4CCCCC4)cc-3oc3cc(N4CCCCC4)ccc23)cc1 was tested, and the growth was -87.4% (active). With Nc1n[nH]c2cccc(C#Cc3cccc(C(=O)Nc4cccc(C(F)(F)F)c4)c3)c12 the growth was 101%. In the case of O=C1c2cccnc2C(=O)c2c1c(C(=O)OCCN1CCOCC1)c1ccccn21, the growth is reported as -2.61% (active). Work on COc1cccc(C(=O)OCCn2nc3c4c(cccc42)C(=O)c2ccccc2-3)c1O yielded a growth of 24.9%. With CC(=O)Nc1c(Cl)cc2c(c1Cl)Cc1ccccc1-2 the growth was 70.6%. In the case of CCN(CC)c1ccc(/C=C2\Oc3ccc(O)c(I)c3C2=O)cc1, the growth is reported as 61.6%. Work on COc1ccc(Nc2nnc(SCc3ccccc3F)s2)cc1 yielded a growth of 55.9%. With CN1CCN(c2ccc(C(=O)Nc3cccc(-c4cn(-c5ccc(S(N)(=O)=O)cc5)nn4)c3)cc2C(F)(F)F)CC1 the growth was 68.9%. For NC(=NCCCCCCN=C(N)/N=C(\N)Nc1ccc(Cl)cc1)/N=C(\N)Nc1ccc(Cl)cc1, the growth was -69% (active). Work on CCCCn1c(=O)c(/C=C/C(=O)/C=C/c2ccc(O)c(OC)c2)cc2ccc(Cl)cc21 yielded a growth of 15%. C=C(C)[C@@H]1CC[C@]2(C(=O)OCCCC[P+](c3ccccc3)(c3ccccc3)c3ccccc3)CC[C@]3(C)[C@H](CC[C@@H]4[C@@]5(C)CC[C@H](OC(=O)C(Cl)Cl)C(C)(C)[C@@H]5CC[C@]43C)[C@@H]12 was tested, and the growth was -61.7% (active). With COc1ccc(C(C)=O)c(OC)c1 the growth was 97.7%.

From PubChem BioAssay (NCI)
